# Values joined by “and” are separate entries in the source; they are usually repeats but may differ in a detail not shown here. Equal entries are not always repeated. Inconclusive results are not listed. Entries that show only a call come without a potency. The source holds several records for some structures; these can differ, active in one and inactive in another. Active and inactive are the calls of the source. Unless noted, the call rests on the fitted dose curve; in most records, active means well fitted curve in the direction sought with a large enough effect in the repeat runs; inconclusive means weak or mixed curves; inactive means no such curve, though single readings can be large; an effect the other way counts as inactive or inconclusive.
# What was measured:
# [1] = target: Luciferin 4-monooxygenase (Photinus pyralis) (UniProt P08659); assay: qHTS assay to identify small molecule inhibitors of firefly luciferase (AID 1224835); further: nearly all actives have a fitted effect of over 25% in size; further: potency means the concentration at half of the fitted maximal effect
# Method in brief: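 Quantitative HTS format; KM concentrations of both substrates. Purified P. pyralis FLuc activity quantified from luminescence images.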
# [2] = qHTS assay to identify small molecule antagonists of the constitutive androstane receptor (CAR) signaling pathway - cell viability counter screen (AID 1224837); further: nearly all actives have a fitted effect of over 45% in size; further: potency means the concentration at half of the fitted maximal effect
# Method in brief: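 To flag cytotoxic false antagonists, HepG2 hCAR/CYP2B6-2.2kb cells were treated 23 hr with 15-concentration compound series and 50 nM CITCO at 37 C/5% CO2; CellTiter-Fluor fluorescence was the measured end point.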
# [3] = target: Nuclear receptor subfamily 1 group I member 3 (Homo sapiens) (UniProt Q14994); assay: qHTS assay to identify small molecule antagonists of the constitutive androstane receptor (CAR) signaling pathway (AID 1224838);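 further: HepG2 cells stably expressing hCAR with CYP2B6 luciferase reporter stimulated by CITCO; nearly all actives have a fitted effect of over 40% in size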; further: potency means the concentration at half of the fitted maximal effect
# Method in brief: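 Human hepatoma HepG2 cells expressing hCAR and a CYP2B6 promoter (2.2 kb) luciferase construct; compound titration (15 points) with 50 nM CITCO final, 24 h at 37 C/5% CO2; luminescence via ONE-Glo after 30 min at room temperature.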
# [4] = target: Nuclear receptor subfamily 1 group I member 3 (Homo sapiens) (UniProt Q14994); assay: qHTS assay to identify small molecule agonists of the constitutive androstane receptor (CAR) signaling pathway (AID 1224839); further: nearly all actives have a fitted effect of over 15% in size; further: potency means the concentration at half of the fitted maximal effect;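 on activation: HepG2 cells stably carrying human CAR and a CYP2B6 luciferase reporter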
# Method in brief: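 Stable hCAR/CYP2B6-2.2kb HepG2 line in DMEM with 10% FBS; compounds (15 concentrations) and 0.75 uM PK11195 final, 24 h at 37 C/5% CO2, then ONE-Glo luminescence after 30 min.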
# [5] = qHTS assay to identify small molecule antagonists of the estrogen related receptor signaling pathway with the pleiotropic PPARgamma coactivator (PGC) from Tox21 10K library - cell viability counter screen (AID 1224840; active means well fitted cell-killing curve with a large enough effect in the repeat runs, not every such curve was filed as active; further: nearly all actives have a fitted effect of over 40% in size; further: potency means the concentration at half of the fitted maximal effect)
# Method in brief: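 Seeded PGC/ERR cells (2,000/well, 6 h, 37 C/5% CO2) get compound by pin tool; 17.5 h incubation at 37 C; CellTiter-Fluor added, 30 min, fluorescence measured.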
# [6] = qHTS assay to identify small molecule agonists of the hypoxia (HIF-1) signaling pathway - cell viability counter screen (AID 1224844; calls by dose curve; further: nearly all actives have a fitted effect of over 50% in size)
# Method in brief: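 HRE-bla ME-180; 0.5% dFBS; cpd 17 h, 37C, 5% CO2; CellTiter-Glo lum., 30 min RT, post-FRET read, same wells.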
# [7] = qHTS assay to identify small molecule agonists of H2AX (AID 1224845; active means well fitted activation curve with a large enough effect in the signal ratio in the repeat runs, not every such curve was filed as active; the % refers to the signal ratio)
# Method in brief: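 Wild-type CHO-K1 cells plated overnight, then exposed 3 hr at 37C to compounds at 15 concentrations (0.76% DMSO). Lysed, then HTRF anti-pH2AX(S139)-cryptate/anti-H2AX-d2 detection after 24 hr at room temperature; emissions 665 and 620 nm.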
# [8] = qHTS RealTime-Glo MT Cell Viability Assay in HepG2 cells - 24 hour (AID 1224867); further: nearly all actives have a fitted effect of over 50% in size
# Method in brief: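 Viability was tracked continuously by NanoLuc luminescence from prosubstrate reduced by living HepG2 cells, at successive time points over 40 h of compound exposure. Cells with reagent were preincubated 5 h at 37 °C before compound addition.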
# [9] = qHTS RealTime-Glo MT Cell Viability Assay in HEK293 cells - 32 hour (AID 1224868); further: nearly all actives have a fitted effect of over 50% in size; further: potency means the concentration at half of the fitted maximal effect
# Method in brief: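 Viability tracked continuously by luminescence as live cells reduce a prosubstrate for NanoLuc; HEK293 cells preincubated 5 h, compound-treated at 37 C, and read at 0, 8, 16, 24, 32 and 40 h.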
# [10] = A CellTox Green Cytotoxicity Assay to monitor cytotoxicity in HEK293 cells - 0 hour (AID 1224869); further: nearly all actives have a fitted effect of over 50% in size
# Method in brief: (§1)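 Tox21 screen in HEK293: membrane-impermeant cyanine dye fluoresces on binding dead-cell DNA; compound pinned 5 h post-seeding, plates held at 37 C, signal read repeatedly through 40 h.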
# [11] = qHTS RealTime-Glo MT Cell Viability Assay in HepG2 cells - 40 hour (AID 1224870); further: nearly all actives have a fitted effect of over 50% in size
# Method in brief: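 HepG2 cells mixed with RealTime-Glo MT reagents (NanoLuc plus cell-permeant prosubstrate) were seeded at 600 cells/well, incubated 5 h at 37 C/5% CO2, then pinned with compounds in DMSO; nonlytic luminescence tracked viability during 40 h treatment.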
# [12] = A CellTox Green Cytotoxicity Assay to monitor cytotoxicity in HEK293 cells - 40 hour (AID 1224871); further: nearly all actives have a fitted effect of over 45% in size
# Method in brief: as §1
# [13] = qHTS assay to identify small molecule antagonists of the estrogen related receptor signaling pathway with the pleiotropic PPARgamma coactivator (PGC) from Tox21 10K library (AID 1224841; call rule not given here; further: potency means the concentration at half of the fitted maximal effect)
# Method in brief: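 Test chemicals dissolved in DMSO were applied to pre-incubated (6 h) PGC/ERR cells at 2,000 cells/well for an 18 h, 37 C treatment; reporter luminescence was then read using One-Glo.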
# [14] = qHTS assay to identify small molecule agonists of the estrogen related receptor signaling pathway with the pleiotropic PPARgamma coactivator (PGC) from Tox21 10K library (AID 1224842); further: nearly all actives have a fitted effect of over 15% in size
# Method in brief: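 PGC/ERR reporter cells (NTP line) were seeded 2,000 per well, rested 6 h at 37 C/5% CO2, then pin-dosed with compounds in DMSO for 18 h at 37 C; luciferase read by One-Glo luminescence after 30 min at room temperature.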
# [15] = target: Thyrotropin receptor (Homo sapiens) (UniProt P16473); assay: qHTS assay to identify small molecule agonists of the thyroid stimulating hormone receptor (TSHR) signaling pathway (AID 1224843; calls by dose curve; further: nearly all actives have a fitted effect of over 45% in size)
# Method in brief: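 Compounds are titrated over 15 concentrations, in triplicate, onto TSHR-HEK293 cells seeded at 800/well. Plates sit 30 min at room temperature before cAMP-d2 and anti-cAMP cryptate are added; signal is read after a further hour.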
# [16] = qHTS assay to identify small molecule antagonists of the estrogen related receptor (ERR) signaling pathway from Tox21 library (AID 1224848); further: nearly all actives have a fitted effect of over 50% in size; further: potency means the concentration at half of the fitted maximal effect
# Method in brief: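 First, 2,000 ERR cells per well were plated and held 6 h at 37 C/5% CO2. Next, compounds in DMSO were pinned in and left 18 h at 37 C. Finally, ONE-Glo was added and luminescence read after 30 min at room temperature.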
# [17] = qHTS assay to identify small molecule agonists of the estrogen related receptor (ERR) signaling pathway from Tox21 library (AID 1224849; calls by dose curve; further: nearly all actives have a fitted effect of over 15% in size); settings: ERR reporter cell line, ONE-Glo luciferase, 18 h
# Method in brief: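 Tox21 compounds tested for ERR agonism in an NTP reporter cell line: 18 h treatment at 37 C, then ONE-Glo luminescence.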
# [18] = qHTS assay to identify small molecule agonists of the hypoxia (HIF-1) signaling pathway (AID 1224846; active means well fitted activation curve with a large enough effect in the signal ratio in the repeat runs, not every such curve was filed as active; the % refers to the signal ratio)
# Method in brief: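 Reporter induction in HRE-bla ME-180 cells is taken as agonism: cells sit 5 hrs after plating, receive compounds or DMSO only, incubate 17 hrs at 37C under 5% CO2, and are loaded with CCF4-AM for beta-lactamase FRET measurement.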
# [19] = qHTS assay to identify small molecule agonists of H2AX - cell viability counter screen (AID 1224847; calls by dose curve; further: top concentration of the series differs between compounds; nearly all actives have a fitted effect of over 30% in size)
# Method in brief: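 Viability of CHO-K1 (wild type) cells after 3 hr compound exposure was measured by CellTiter-Glo luminescence.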
# [20] = qHTS assay to identify small molecule agonists of the constitutive androstane receptor (CAR) signaling pathway - cell viability counter screen (AID 1224836); further: potency means the concentration at half of the fitted maximal effect; nearly all actives have a fitted effect of over 45% in size
# Method in brief: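 Fluorescence from CellTiter-Fluor indicates live cells after 23 h exposure. The human hepatoma line expresses hCAR and a CYP2B6-2.2kb reporter. Incubation medium contains 0.75 uM PK11195 (final).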
# Chain of Nuclear receptor subfamily 1 group I member 3 (Homo sapiens) (Q14994 whole entry, looked up): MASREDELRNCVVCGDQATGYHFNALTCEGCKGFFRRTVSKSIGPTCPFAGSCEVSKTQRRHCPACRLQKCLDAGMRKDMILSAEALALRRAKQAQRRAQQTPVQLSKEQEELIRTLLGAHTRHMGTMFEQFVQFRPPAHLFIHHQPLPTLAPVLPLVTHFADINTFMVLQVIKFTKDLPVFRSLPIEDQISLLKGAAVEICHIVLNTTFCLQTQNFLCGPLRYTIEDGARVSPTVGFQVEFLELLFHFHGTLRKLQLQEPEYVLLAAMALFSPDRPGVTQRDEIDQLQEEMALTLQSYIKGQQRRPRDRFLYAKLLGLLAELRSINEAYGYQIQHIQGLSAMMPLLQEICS
# Chain of Luciferin 4-monooxygenase (Photinus pyralis) (P08659 whole entry, looked up): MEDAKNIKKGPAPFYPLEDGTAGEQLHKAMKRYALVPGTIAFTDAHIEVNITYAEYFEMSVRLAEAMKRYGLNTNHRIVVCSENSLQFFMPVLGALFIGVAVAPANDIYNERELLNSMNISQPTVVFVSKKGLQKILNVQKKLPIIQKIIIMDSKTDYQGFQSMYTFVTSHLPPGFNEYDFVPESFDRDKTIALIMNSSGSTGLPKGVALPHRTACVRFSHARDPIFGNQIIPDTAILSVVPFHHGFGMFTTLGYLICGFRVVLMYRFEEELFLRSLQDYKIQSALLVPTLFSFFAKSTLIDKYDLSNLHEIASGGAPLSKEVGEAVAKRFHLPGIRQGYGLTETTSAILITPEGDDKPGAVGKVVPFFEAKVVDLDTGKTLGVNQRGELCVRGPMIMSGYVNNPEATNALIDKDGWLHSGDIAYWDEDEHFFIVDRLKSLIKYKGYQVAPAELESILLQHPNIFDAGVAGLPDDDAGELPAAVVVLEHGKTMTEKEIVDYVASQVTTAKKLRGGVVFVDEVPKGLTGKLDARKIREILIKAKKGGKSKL
# Chain of Thyrotropin receptor (Homo sapiens) (P16473 whole entry, looked up): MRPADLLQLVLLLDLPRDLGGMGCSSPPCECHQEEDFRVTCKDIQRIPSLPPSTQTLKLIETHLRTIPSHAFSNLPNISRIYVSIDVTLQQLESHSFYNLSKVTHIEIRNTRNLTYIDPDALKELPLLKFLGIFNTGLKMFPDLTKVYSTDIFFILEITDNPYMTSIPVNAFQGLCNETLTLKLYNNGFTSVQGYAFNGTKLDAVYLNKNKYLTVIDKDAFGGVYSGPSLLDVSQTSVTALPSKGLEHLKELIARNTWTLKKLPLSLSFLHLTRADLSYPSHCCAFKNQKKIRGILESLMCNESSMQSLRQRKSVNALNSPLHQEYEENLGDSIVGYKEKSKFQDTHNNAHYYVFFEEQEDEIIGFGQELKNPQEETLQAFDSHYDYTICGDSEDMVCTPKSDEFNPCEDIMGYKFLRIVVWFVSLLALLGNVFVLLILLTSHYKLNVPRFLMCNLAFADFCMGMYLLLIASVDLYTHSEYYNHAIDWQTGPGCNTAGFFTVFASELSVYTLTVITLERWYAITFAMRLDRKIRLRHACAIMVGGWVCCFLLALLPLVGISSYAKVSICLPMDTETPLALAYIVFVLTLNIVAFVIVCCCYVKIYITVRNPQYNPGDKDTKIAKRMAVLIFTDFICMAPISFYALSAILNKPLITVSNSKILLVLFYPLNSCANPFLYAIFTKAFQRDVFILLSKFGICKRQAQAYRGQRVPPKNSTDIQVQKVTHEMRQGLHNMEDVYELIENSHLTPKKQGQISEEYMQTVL
structure (smiles),measurement,setting,value
CN(C)Cc1cc(CN(C)C)c(O)c(CN(C)C)c1,Potency,[1],inactive
same,Potency,[2],inactive
same,Potency,[3],inactive
same,Potency,[4],inactive
same,Potency,[5],inactive
same,Potency,[6],inactive
same,Potency,[7],inactive
same,outcome,[8],inactive
same,Potency,[9],inactive
same,Potency,[10],inactive
same,outcome,[11],inactive
same,Potency,[12],inactive
CC(C)Cc1ccc(C(C)C(=O)O)cc1 (configuration not stated),Potency,[2],inactive
same,Potency,[3],inactive
same,Potency,[4],inactive
same,Potency,[5],inactive
same,Potency,[13],inactive
same,Potency,[14],inactive
same,Potency,[15],inactive
same,Potency,[6],inactive
same,Potency,[7],inactive
same,Potency,[16],inactive
same,"activity change, positive = activation",[17]; at 42.5 µM (top of the series),3.45% (inactive)
same,"activity change, positive = activation",[17]; at 92.4 µM (top of the series),-6.89% (inactive) and 1.38% (inactive)
same,outcome,[8],inactive
same,Potency,[9],inactive
same,Potency,[10],inactive
same,outcome,[11],inactive
same,Potency,[12],inactive
Oc1cccc(O)c1,Potency,[1],inactive
same,Potency,[2],inactive
same,Potency,[5],inactive
same,Potency,[13],18.8 nM (active) and inactive
same,Potency,[14],inactive
same,Potency,[15],inactive
same,Potency,[6],inactive
same,Potency,[7],inactive
same,outcome,[18],inactive
same,Potency,[16],inactive
same,"activity change, positive = activation",[17]; at 42.5 µM (top of the series),6.02% (inactive)
same,"activity change, positive = activation",[17]; at 92.4 µM (top of the series),-15.4% (inactive) and -1.21% (inactive)
same,outcome,[8],inactive
same,Potency,[9],inactive
same,Potency,[10],inactive
same,outcome,[11],inactive
same,Potency,[12],inactive
NC(=O)NO,Potency,[1],inactive
same,Potency,[2],inactive
same,Potency,[3],inactive
same,Potency,[5],inactive
same,Potency,[15],inactive
same,Potency,[6],inactive
same,Potency,[7],inactive
same,Potency,[19],inactive
same,outcome,[8],inactive
same,Potency,[9],inactive
same,Potency,[10],inactive
same,outcome,[11],inactive
same,Potency,[12],inactive
c1ccc2[nH]c(-c3cscn3)nc2c1,Potency,[1],28.4 µM (active) and 35.6 µM (active) and 17.4 µM (active)
same,Potency,[2],inactive
same,Potency,[3],inactive
same,Potency,[4],13.8 µM (active) and 6.11 µM (active) and 7.5 µM (active)
same,Potency,[5],inactive
same,Potency,[6],inactive
same,Potency,[7],inactive
same,outcome,[8],inactive
same,Potency,[9],inactive
same,Potency,[10],inactive
same,outcome,[11],inactive
same,Potency,[12],inactive
CO[C@H]1C=CO[C@@]2(C)Oc3c(C)c(O)c4c(O)c(c(/C=N/N5CCN(C)CC5)c(O)c4c3C2=O)NC(=O)/C(C)=C\C=C[C@H](C)[C@H](O)[C@@H](C)[C@@H](O)[C@@H](C)[C@H](OC(C)=O)[C@@H]1C,Potency,[20],27.4 µM (active)
same,Potency,[2],30.8 µM (active)
same,Potency,[3],54.8 µM (active) and inactive
same,Potency,[4],inactive
same,Potency,[5],27.4 µM (active)
same,Potency,[13],48.8 µM (active) and 23.7 µM (active)
same,Potency,[14],inactive
same,Potency,[6],inactive
same,Potency,[16],48.8 µM (active) and 23.7 µM (active)
same,"activity change, positive = activation",[17]; at 42.5 µM (top of the series),-25.2% (inactive) and -32.7% (inactive)
same,"activity change, positive = activation",[17]; at 92.4 µM (top of the series),-53.6% (inactive)
same,outcome,[8],inactive
same,Potency,[9],19.6 µM (active) and 9.88 µM (active)
same,Potency,[10],inactive
same,outcome,[11],inactive
same,Potency,[12],inactive

# — PubChem BioAssay (Tox21)
